# “And” between values parts separate entries of the source, which are not always exact repeats. Identical values can stand only once. Results filed as inconclusive are left out. Where a call stands in place of a potency, no number is given. The source holds several records for some structures; these can differ, active in one and inactive in another. The source made the active and inactive calls. Unless noted, the call rests on the fitted dose curve; in most records, active means well fitted curve in the direction sought with a large enough effect; inconclusive means small, poorly fitted or top-dose-only effect, or another doubt; inactive means no such curve, though single readings can be large; an effect the other way counts as inactive or inconclusive.
# Key:
# [1] = Natriuretic polypeptide receptor (hNpr1) antagonism - Pilot counterscreen GloSensor control cell line (AID 1347045; calls by dose curve; further: potency means the concentration at half of the fitted maximal effect)
# Method in brief: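 Luminescence was read before and 20 min after adding 50 uM SNP, which stimulates soluble guanylyl cyclase. The HEK293 cells expressing the GloSensor cGMP sensor had been preloaded with 2% reagent for 2 h and treated with compound.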
# [2] = molecular target: Atrial natriuretic peptide receptor 2 (Homo sapiens) (UniProt P20594); assay: Natriuretic polypeptide receptor (hNpr2) antagonism - Pilot subtype selectivity assay (AID 1347050; calls by dose curve; further: potency means the concentration at half of the fitted maximal effect)
# Method in brief: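 HEK293 cells expressing hNpr2 and a GloSensor cGMP luciferase sensor, 1500/well, preloaded 2 h with 2% GloSensor reagent, compound 30 min, then 1 nM hNppC for 20 min. Antagonism from luminescence after versus baseline pre-read; LOPAC in 1:5 titrations.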
# [3] = NS1 protein of Zika virus - qHTS assay to identify small molecule inhibitors in human HEK 293 cells (AID 1347053); further: nearly all actives have a fitted effect of over 55% in size; further: potency means the concentration at half of the fitted maximal effect
# Method in brief: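 Inhibition of NS1 expression was scored in HEK 293 cells given compound 1 h ahead of MR766 virus (MOI = 0.5). Following 24 h at 37 C, two anti-NS1 antibodies generated a TR-FRET signal, scaled between uninfected and infected controls.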
# [4] = molecular target: T1, Tyrosine-protein phosphatase non-receptor type substrate 1 (Homo sapiens) + Leukocyte surface antigen CD47 (Homo sapiens) (UniProt P78324+Q08722); assay: CD47-SIRPalpha protein protein interaction - LANCE assay qHTS validation (AID 1347057; active means well fitted curve in the direction sought with a large enough effect in the signal ratio, with a control signal flat, not every such curve was filed as active; the % refers to the signal ratio; further: series mostly up to about 38 µM)
# Method in brief: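 First, His-tagged CD47 and Eu-labelled anti-His antibody met the compound for 30 min; next, site-specifically biotinylated SIRPalpha was added for 30 min; finally streptavidin-APC was added before reading the TR-FRET ratio.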
# [5] = molecular target: T1, Tyrosine-protein phosphatase non-receptor type substrate 1 (Homo sapiens) + Leukocyte surface antigen CD47 (Homo sapiens); assay: CD47-SIRPalpha protein protein interaction - HTRF assay qHTS validation (AID 1347058; active means well fitted curve in the direction sought with a large enough effect in the signal ratio, not every such curve was filed as active; the % refers to the signal ratio;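 further: recombinant soluble extracellular CD47 with His tag and biotinylated SIRPalpha domains; series mostly up to about 38 µM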)
# Method in brief: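 TR-FRET read (Ch1/Ch2 ratio) of soluble extracellular CD47 and Avi-biotinylated SIRPalpha domains in PBS pH 7.4 with 0.05% IGEPAL; 7-point compound titration. Sequential 30 min room-temperature steps; non-biotinylated SIRPalpha as control inhibitor.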
# [6] = molecular target: Parathyroid hormone/parathyroid hormone-related peptide receptor (Homo sapiens) (UniProt Q03431); assay: qHTS for PTHR1 Agonists: Optimization Screen against the NCGC LOPAC library (AID 1347079);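 further: GloSensor cAMP luminescence in HEK-293 GP2 cells expressing human PTHR1 with IBMX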
# Method in brief: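 Agonist readout: GloSensor cAMP luminescence, read after 15 min at room temperature. HEK-293-derived GP2 line carries PTHR1; compounds tested as a titration for 1 hr at 37C in presence of IBMX. M-PTH (1-15) served as control.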
# [7] = qHTS of pediatric cancer cell lines to identify multiple opportunities for drug repurposing: Primary screen for TC32 cells (AID 1347089); further: nearly all actives have a fitted effect of over 60% in size; further: potency means the concentration at half of the fitted maximal effect
# Method in brief: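 Luminescent ATP read-out (CellTiter-Glo) of metabolically active TC32 cells after 48 h exposure. Concentration-response curves came from 11-point (MIPE, 0.78 nM–46 µM) or 8-point (NPC, 0.59 nM–46 µM) primary titrations; follow-up used 11 points.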
# [8] = qHTS of pediatric cancer cell lines to identify multiple opportunities for drug repurposing: Primary screen for SJ-GBM2 cells (AID 1347091); further: potency means the concentration at half of the fitted maximal effect
# Method in brief: (§1)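 Viability measured as metabolically active cells via CellTiter-Glo luminescence following 48 hours of compound exposure, 11-point dilutions in confirmatory testing. 500-1,000 cells/well plated 5 hours before dosing; controls were DMSO and 2.3 µM bortezomib.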
# [9] = qHTS of pediatric cancer cell lines to identify multiple opportunities for drug repurposing: Primary screen for SK-N-MC cells (AID 1347093); further: potency means the concentration at half of the fitted maximal effect
# Method in brief: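 Metabolically active cells were quantified by ATP-dependent luminescence (CellTiter-Glo, 15 min at room temperature) following 48 h treatment. Cells had been plated at 500-1,000 per well and settled for 5 h beforehand.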
# [10] = qHTS of pediatric cancer cell lines to identify multiple opportunities for drug repurposing: Primary screen for BT-37 cells (AID 1347094); further: potency means the concentration at half of the fitted maximal effect
# Method in brief: (§2)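 Phenotypic viability qHTS, 48 h compound exposure, CellTiter-Glo luminescence read-out; multi-concentration dosing so that potency and efficacy derive directly from the primary screen's curves.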
# [11] = qHTS of pediatric cancer cell lines to identify multiple opportunities for drug repurposing: Primary screen for NB-EBc1 cells (AID 1347095); further: potency means the concentration at half of the fitted maximal effect
# Method in brief: as §2
# [12] = qHTS of pediatric cancer cell lines to identify multiple opportunities for drug repurposing: Primary screen for Saos-2 cells (AID 1347097); further: nearly all actives have a fitted effect of over 40% in size; further: potency means the concentration at half of the fitted maximal effect
# Method in brief: as §2
# [13] = qHTS of pediatric cancer cell lines to identify multiple opportunities for drug repurposing: Primary screen for SK-N-SH cells (AID 1347098); further: nearly all actives have a fitted effect of over 65% in size; further: potency means the concentration at half of the fitted maximal effect
# Method in brief: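 Cells (500-1,000/well) rested 5 h, then received compounds for 48 h; metabolically active cells were measured by CellTiter-Glo luminescence. Final concentrations spanned up to 46 µM (MIPE, 11-point) or 0.59 nM-46 µM (NPC, 8-point) in primary screens, 11-point in follow-ups.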
# [14] = P-glycoprotein substrates identified in KB-8-5-11 adenocarcinoma cell line, qHTS therapeutic library screen (AID 1346987); further: nearly all actives have a fitted effect of over 65% in size; further: potency means the concentration at half of the fitted maximal effect
# Method in brief: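 Steps: plate 500 KB-8-5-11 cells/well in DMEM + 10% FCS (colchicine removed); pin compounds in dose-response; incubate 72 h, 37 degree C, 5% CO2; add CellTiter-Glo, 5 min; read luminescence.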
# [15] = qHTS of pediatric cancer cell lines to identify multiple opportunities for drug repurposing: Primary screen for DAOY cells (AID 1347090); further: nearly all actives have a fitted effect of over 55% in size; further: potency means the concentration at half of the fitted maximal effect
# Method in brief: as §1
# [16] = qHTS of pediatric cancer cell lines to identify multiple opportunities for drug repurposing: Primary screen for U-2 OS cells (AID 1347096); further: nearly all actives have a fitted effect of over 50% in size; further: potency means the concentration at half of the fitted maximal effect
# Method in brief: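 Viability after 48 h compound treatment at 37C, 500-1,000 cells/well, read as ATP luminescence with CellTiter-Glo. Primary screens used 11-point (MIPE, 0.78 nM-46 µM) or 8-point (NPC, 0.59 nM-46 µM) final concentrations; follow-up screens used 11-point dilutions.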
# [17] = qHTS of pediatric cancer cell lines to identify multiple opportunities for drug repurposing: Primary screen for A673 cells (AID 1347092); further: nearly all actives have a fitted effect of over 45% in size; further: potency means the concentration at half of the fitted maximal effect
# Method in brief: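 Cell viability of A673 measured by CellTiter-Glo ATP luminescence after 48 hours compound exposure. Dilution series spanned 0.78 nM to 46 µM (MIPE, 11-point) or 0.59 nM to 46 µM (NPC, 8-point); bortezomib 2.3 uM positive control.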
# T1 sequence (P78324 whole entry, looked up): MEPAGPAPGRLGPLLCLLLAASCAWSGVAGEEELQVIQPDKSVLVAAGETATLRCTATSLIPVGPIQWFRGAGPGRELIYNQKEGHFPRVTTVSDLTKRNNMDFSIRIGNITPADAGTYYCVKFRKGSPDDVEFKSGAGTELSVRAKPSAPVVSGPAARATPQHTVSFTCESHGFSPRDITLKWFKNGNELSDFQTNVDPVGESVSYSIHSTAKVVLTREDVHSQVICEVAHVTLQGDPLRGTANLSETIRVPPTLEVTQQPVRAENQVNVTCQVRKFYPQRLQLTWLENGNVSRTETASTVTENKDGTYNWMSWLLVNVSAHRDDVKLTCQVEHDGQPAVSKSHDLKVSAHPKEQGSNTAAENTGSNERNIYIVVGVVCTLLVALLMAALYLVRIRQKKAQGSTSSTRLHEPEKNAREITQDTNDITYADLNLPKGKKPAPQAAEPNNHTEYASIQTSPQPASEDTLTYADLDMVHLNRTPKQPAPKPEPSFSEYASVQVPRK
# T1 sequence (Q08722 whole entry, looked up): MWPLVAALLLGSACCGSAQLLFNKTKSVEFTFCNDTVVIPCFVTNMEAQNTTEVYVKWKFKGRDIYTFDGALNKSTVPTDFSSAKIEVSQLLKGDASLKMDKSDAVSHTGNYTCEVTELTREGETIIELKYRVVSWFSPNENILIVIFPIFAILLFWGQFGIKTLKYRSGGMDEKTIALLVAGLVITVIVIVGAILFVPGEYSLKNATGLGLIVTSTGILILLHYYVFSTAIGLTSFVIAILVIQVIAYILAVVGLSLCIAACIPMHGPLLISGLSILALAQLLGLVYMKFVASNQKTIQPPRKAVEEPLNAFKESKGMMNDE
# Chain of Parathyroid hormone/parathyroid hormone-related peptide receptor (Homo sapiens) (Q03431 whole entry, looked up): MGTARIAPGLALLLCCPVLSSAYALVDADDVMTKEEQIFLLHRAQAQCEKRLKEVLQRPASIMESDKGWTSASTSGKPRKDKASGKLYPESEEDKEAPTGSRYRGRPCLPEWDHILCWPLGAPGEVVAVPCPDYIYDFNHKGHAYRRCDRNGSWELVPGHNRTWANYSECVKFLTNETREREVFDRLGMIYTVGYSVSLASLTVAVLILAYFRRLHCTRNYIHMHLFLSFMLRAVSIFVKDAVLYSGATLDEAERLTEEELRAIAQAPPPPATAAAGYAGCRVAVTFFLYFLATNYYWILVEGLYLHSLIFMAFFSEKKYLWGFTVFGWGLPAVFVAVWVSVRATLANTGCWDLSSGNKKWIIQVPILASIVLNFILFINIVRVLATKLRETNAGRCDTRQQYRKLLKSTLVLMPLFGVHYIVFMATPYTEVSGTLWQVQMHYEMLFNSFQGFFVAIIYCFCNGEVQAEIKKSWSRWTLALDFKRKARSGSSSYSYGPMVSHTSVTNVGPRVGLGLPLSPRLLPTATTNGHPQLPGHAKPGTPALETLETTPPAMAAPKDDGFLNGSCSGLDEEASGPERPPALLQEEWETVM
# Chain of Atrial natriuretic peptide receptor 2 (Homo sapiens) (P20594 whole entry, looked up): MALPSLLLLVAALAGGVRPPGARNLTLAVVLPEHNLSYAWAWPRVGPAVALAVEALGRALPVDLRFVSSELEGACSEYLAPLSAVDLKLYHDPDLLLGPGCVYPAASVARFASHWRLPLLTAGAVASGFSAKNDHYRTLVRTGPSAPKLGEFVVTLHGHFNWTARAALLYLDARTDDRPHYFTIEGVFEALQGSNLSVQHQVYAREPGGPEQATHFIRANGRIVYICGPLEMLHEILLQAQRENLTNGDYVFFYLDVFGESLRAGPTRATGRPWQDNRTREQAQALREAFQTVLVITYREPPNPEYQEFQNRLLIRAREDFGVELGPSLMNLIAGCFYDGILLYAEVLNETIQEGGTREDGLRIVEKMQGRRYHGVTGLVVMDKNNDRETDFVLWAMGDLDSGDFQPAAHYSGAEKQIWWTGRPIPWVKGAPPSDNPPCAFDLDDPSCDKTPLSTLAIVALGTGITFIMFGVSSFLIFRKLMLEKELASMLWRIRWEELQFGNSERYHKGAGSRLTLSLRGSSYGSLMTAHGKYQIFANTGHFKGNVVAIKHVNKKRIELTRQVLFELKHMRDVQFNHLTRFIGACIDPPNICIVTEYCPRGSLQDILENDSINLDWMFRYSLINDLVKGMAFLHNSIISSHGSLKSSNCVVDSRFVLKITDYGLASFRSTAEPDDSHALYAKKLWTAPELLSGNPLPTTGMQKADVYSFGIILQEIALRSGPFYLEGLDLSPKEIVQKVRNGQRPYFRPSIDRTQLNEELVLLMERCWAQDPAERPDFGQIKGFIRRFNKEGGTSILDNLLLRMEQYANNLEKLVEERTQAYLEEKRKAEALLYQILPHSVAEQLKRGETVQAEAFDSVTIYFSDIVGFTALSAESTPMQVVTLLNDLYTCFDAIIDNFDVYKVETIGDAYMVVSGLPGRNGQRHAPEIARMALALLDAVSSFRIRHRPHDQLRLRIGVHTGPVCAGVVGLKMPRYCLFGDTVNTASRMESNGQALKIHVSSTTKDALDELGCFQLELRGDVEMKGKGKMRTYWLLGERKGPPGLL
SMILES,Potency [1],Potency [2],Potency [3],outcome [4],outcome [5],outcome [6],Potency [7],Potency [8],Potency [9],Potency [10],Potency [11],Potency [12],Potency [13],Potency [14],Potency [15],Potency [16],Potency [17]
Cc1ccc(S(=O)(=O)N[C@@H](Cc2ccccc2)C(=O)CCl)cc1,3.29 µM (active),5.85 µM (active),inactive,inactive,inactive,inactive,inactive,9.35 µM (active),7.43 µM (active),24.3 µM (active),16.6 µM (active),9.35 µM (active),21.5 µM (active),,,,
CC[C@H](NC(C)C)[C@H](O)c1ccc(O)c2[nH]c(=O)ccc12,,,inactive,,,,inactive,,inactive,inactive,inactive,inactive,inactive,inactive,inactive,inactive,
Oc1c(Cl)cc(Cl)c2cccnc12,,,,,,,,8.41 µM (active) and 11.8 µM (active),4.73 µM (active) and 9.35 µM (active),24.6 µM (active) and 27.3 µM (active),2.99 µM (active) and 7.43 µM (active),16.6 µM (active),3.86 µM (active) and 30.4 µM (active),1.46 µM (active),4.22 µM (active) and 9.35 µM (active),,2.66 µM (active) and 9.35 µM (active)
N=C(N)c1ccc(OCCCCCOc2ccc(C(=N)N)cc2)cc1,,,inactive,,,,,inactive,33.2 µM (active),,inactive,,9.61 µM (active),inactive,,inactive,21.1 µM (active) and 14.8 µM (active)
Clc1ccccc1CN1CCc2sccc2C1,,,inactive,,,,inactive,,,1.53 µM (active),inactive,1.48 µM (active),inactive,inactive,inactive,inactive,
CCCc1nc(C)c2c(=O)[nH]c(-c3cc(S(=O)(=O)N4CCN(CC)CC4)ccc3OCC)nn12,,,inactive and 10.5 µM (active),,,,inactive,,,,,,,,,,
CCn1cc(C(=O)O)c(=O)c2cc(F)c(N3CCNCC3)nc21,,,inactive,,,,inactive,,inactive,inactive,inactive,inactive,inactive,inactive,inactive,inactive,
Cc1onc(-c2ccccc2Cl)c1C(=O)N[C@@H]1C(=O)N2[C@@H]1SC(C)(C)[C@@H]2C(=O)O,,,inactive,,,,inactive,inactive,inactive,inactive,inactive,inactive,inactive,,inactive,inactive,inactive
S=P(N1CC1)(N1CC1)N1CC1,,,inactive,,,,inactive,,3.72 µM (active),,1.05 µM (active),,inactive,inactive,inactive,inactive,23.5 µM (active)
NC(=O)c1cccnc1,,,inactive,,,,inactive,inactive,inactive,inactive,inactive,,inactive,,inactive,inactive,
COc1cc(NCc2ccc3nc(N)nc(N)c3c2C)cc(OC)c1OC,,,,,,,2.94 µM (active) and 33.3 nM (active),2.64 µM (active) and 29.9 nM (active),332 nM (active) and 11.9 nM (active),1.53 µM (active) and 69.2 nM (active),3.72 µM (active),11.8 µM (active),,inactive and 5.8 µM (active),3.72 µM (active) and 133 nM (active),3.72 µM (active),
COc1ccc2cc3[n+](cc2c1OC)CCc1cc2c(cc1-3)OCO2,,,inactive,,,,,inactive,8.41 µM (active) and 18.7 µM (active),,,,inactive,inactive,6.68 µM (active) and 18.7 µM (active),inactive,2.11 µM (active) and 2.35 µM (active)
CC(C)(Sc1cc(C(C)(C)C)c(O)c(C(C)(C)C)c1)Sc1cc(C(C)(C)C)c(O)c(C(C)(C)C)c1,,,inactive,,,,inactive,,,inactive,inactive,inactive,inactive,inactive,inactive,inactive,
